Among the data in the supplement of paper PMC11537057 are HSV-1 infection values, retold here.

Counter-ions that a name gives are not always drawn. Out of some 1,700 compounds screened, about 15 (0.9%) showed activity.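 How the source made its calls: active = infection cut by 80% or more with cell growth above 90% in both runs; inactive = the rest.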 The list comes from a sample in which actives are over-represented; it also holds similar structures and randomly drawn compounds.

For this assay, the system named is HSV-1 strain 17 YFP-ICP4 in A549. As to the kind of experiment: HSV-1 infection relative to DMSO (ICP4-YFP per H2B-RFP signal); higher = more viral infection (less antiviral activity), active = hit call of the paper. The conditions noted are these: 10 µM; 48 h; MOI: 0.1. As for the experimental part: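 Selleck FDA-approved library (L1300) screened in duplicate at 10 µM on A549 H2B-mRuby cells in 384-well plates, infected with HSV-1 strain 17 YFP-ICP4 at MOI 0.1 one hour before drug addition. Imaged after 2 days at 37°C. Cell growth (H2B-RFP) and infection (ICP4-YFP) are expressed as % of DMSO-treated wells. Hits: growth >90% and infection <20% of DMSO.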
As for `Cc1cccc(C)c1N(CC(=O)Nc1ccc(-c2ncon2)cc1)C(=O)C1CCS(=O)(=O)CC1` [Amenamevir], the HSV-1 infection is 2.63% (active). Consider `[OH][Al]([OH])[OH]` [Aluminium hydroxide], for which the HSV-1 infection is 113% (inactive). The value for `COc1ccc([C@]2(C#N)CC[C@@H](C(=O)O)CC2)cc1OC1CCCC1` [Cilomilast] was 94% (inactive). Consider `COc1cc(O)c(C(=O)Nc2nc(C(=O)NCCN(C(C)C)C(C)C)cs2)cc1OC` [Acotiamide hydrochloride], for which the HSV-1 infection is 75.1% (inactive). Regarding `COc1cc(O)c(C(=O)Nc2nc(C(=O)NCCN(C(C)C)C(C)C)cs2)cc1OC` [Acotiamide], the HSV-1 infection is 116% (inactive). Take `Cc1c(-c2ccc(O)cc2)n(Cc2ccc(OCCN3CCCCCC3)cc2)c2ccc(O)cc12` [Bazedoxifene HCl]: the HSV-1 infection is 26.6% (inactive).

With `Cc1c(-c2ccc(O)cc2)n(Cc2ccc(OCCN3CCCCCC3)cc2)c2ccc(O)cc12` [Bazedoxifene Acetate], the HSV-1 infection is 31.7% (inactive). Regarding `CCCSc1nc(N[C@@H]2C[C@H]2c2ccc(F)c(F)c2)c2nnn([C@@H]3C[C@H](OCCO)[C@@H](O)[C@H]3O)c2n1` [Ticagrelor], the HSV-1 infection was 87.1% (inactive).

In the case of `C[C@@H]1CCO[C@H]2Cn3cc(C(=O)NCc4ccc(F)cc4F)c(=O)c(O)c3C(=O)N12`, the HSV-1 infection is 122% (inactive). Take `Cc1cc(N2CCN([C@@H]3CN[C@H](C(=O)N4CCSC4)C3)CC2)n(-c2ccccc2)n1` [Teneligliptin hydrobromide]: the HSV-1 infection was 113% (inactive). Turning to `CCCCCCCCCCCCCCCCCC(=O)O` [Stearic acid], the HSV-1 infection was 86.7% (inactive). Regarding `O=C([O-])[C@H](O)[C@@H](O)[C@H](O)[C@H](O)CO.O=C([O-])[C@H](O)[C@@H](O)[C@H](O)[C@H](O)CO.[Ca+2]` [Calcium gluconate], the HSV-1 infection was 83.3% (inactive). As to `Nc1nc(O)c2ncn(CCC(CO)CO)c2n1` [Penciclovir], the HSV-1 infection is 2.92% (active).

For `CC(=O)OCC(CCn1cnc2cnc(N)nc21)COC(C)=O` [Famciclovir], the HSV-1 infection was 102% (inactive). Take `CCC(=O)O[C@]1(C(=O)CCl)[C@@H](C)C[C@H]2[C@@H]3C[C@H](F)C4=CC(=O)C=C[C@]4(C)[C@@]3(F)[C@@H](O)C[C@@]21C` [Halobetasol Propionate]: the HSV-1 infection is 60.2% (inactive). In the case of `CCc1ccc(Cc2ccc3c(c2)[C@]2(OC3)O[C@H](CO)[C@@H](O)[C@H](O)[C@H]2O)cc1` [Tofogliflozin(CSG 452)], the HSV-1 infection was 92.2% (inactive). For `CC[C@H](C)[C@H](N)C(=O)O` [isoleucine], the HSV-1 infection was 114% (inactive). Regarding `Cc1c(C(=O)NN2CCCCC2)nn(-c2ccc(Cl)cc2Cl)c1-c1ccc(Cl)cc1` [Rimonabant], the HSV-1 infection was 94.5% (inactive).

For `CC(C)c1nc(CN(C)C(=O)N[C@@H](CCN2CCOCC2)C(=O)N[C@H](CC[C@H](Cc2ccccc2)NC(=O)OCc2cncs2)Cc2ccccc2)cs1` [Cobicistat (GS-9350)], the HSV-1 infection was 86.4% (inactive). For `CCN(c1cc(-c2ccc(CN3CCOCC3)cc2)cc(C(=O)NCc2c(C)cc(C)[nH]c2=O)c1C)C1CCOCC1` [Tazemetostat (EPZ-6438)] the value was 106% (inactive); for `Nc1cc(N2CCCCC2)nc(N)[n+]1OS(=O)(=O)[O-]` [Minoxidil sulphate], 97.8% (inactive); for `N[C@@H](CCC(=O)O)C(=O)[O-].[Na+]` [L-Glutamic acid monosodium salt], 84.3% (inactive). As for `Cc1ccc(C(C)C)c(O)c1` [Thymol], the HSV-1 infection was 95.3% (inactive). Take `CCC(=O)O[C@@H]1CC(=O)O[C@H](C)C/C=C/C=C/[C@H](O)[C@H](C)C[C@H](CC=O)[C@H](O[C@@H]2O[C@H](C)[C@@H](O[C@H]3C[C@@](C)(O)[C@@H](OC(=O)CC)[C@H](C)O3)[C@H](N(C)C)[C@H]2O)[C@H]1OC` [Midecamycin]: the HSV-1 infection is 96.5% (inactive).

As to `CN(N=O)C(=O)NC1C(O)OC(CO)C(O)C1O` (stereo unspecified) [Streptozotocin (STZ)], the HSV-1 infection was 73.6% (inactive). The value for `O=C(O)CSc1nnc(Br)n1-c1ccc(C2CC2)c2ccccc12` [Lesinurad] was 87.1% (inactive); that for `CCCCCOc1ccc(-c2cc(-c3ccc(C(=O)N[C@H]4C[C@@H](O)[C@@H](O)NC(=O)[C@@H]5[C@@H](O)[C@@H](C)CN5C(=O)[C@H]([C@H](O)CC(N)=O)NC(=O)[C@H]([C@H](O)[C@@H](O)c5ccc(O)c(OS(=O)(=O)O)c5)NC(=O)[C@@H]5C[C@@H](O)CN5C(=O)[C@H]([C@@H](C)O)NC4=O)cc3)no2)cc1` [Micafungin Sodium] was 105% (inactive); that for `CCc1c(Cl)c(O)c(Cl)c(O)c1C(=O)O[C@H]1[C@H](O)[C@H](OC)[C@H](OC/C2=C\C=C\C[C@H](O)/C(C)=C/[C@H](CC)[C@@H](O[C@@H]3OC(C)(C)[C@@H](OC(=O)C(C)C)[C@H](O)[C@@H]3O)/C(C)=C/C(C)=C/C[C@@H]([C@@H](C)O)OC2=O)O[C@@H]1C` [Fidaxomicin] was 126% (inactive). The value for `CC(=C(CCOC(=O)C(C)C)SSC(CCOC(=O)C(C)C)=C(C)N(C=O)Cc1cnc(C)nc1N)N(C=O)Cc1cnc(C)nc1N` (stereo in doubt) [Sulbutiamine] was 92.2% (inactive); that for `C[N+](C)(C)CC(O)CC(=O)[O-]` (racemic) [DL-Carnitine HCl] was 94.4% (inactive). Consider `Nc1ccc(S(=O)(=O)Nc2cncc(Cl)n2)cc1` [Sulfalozine sodium], for which the HSV-1 infection is 105% (inactive). Turning to `C=C[C@]1(C)C[C@@H](OC(=O)CS[C@@H]2C[C@H]3CC[C@@H](C2)N3C)[C@]2(C)[C@H](C)CC[C@]3(CCC(=O)[C@H]32)[C@@H](C)[C@@H]1O` [Retapamulin], the HSV-1 infection was 32.7% (inactive). The value for `COc1cccc(-c2c(C)n(Cc3c(F)cccc3C(F)(F)F)c(=O)n(C[C@H](NCCCC(=O)O)c3ccccc3)c2=O)c1F` [Elagolix Sodium] was 109% (inactive). For `OC(c1ccccc1)(c1ccccc1)C12CC[N+](CCOCc3ccccc3)(CC1)CC2` [Umeclidinium bromide] the value was 100% (inactive); for `CC1CNc2c(cccc2S(=O)(=O)N[C@@H](CCCNC(=N)N)C(=O)N2CC[C@@H](C)C[C@@H]2C(=O)O)C1` (stereo partly specified) [Argatroban Monohydrate], 97.4% (inactive).

Consider `CC1CNc2c(cccc2S(=O)(=O)N[C@@H](CCCNC(=N)N)C(=O)N2CC[C@@H](C)C[C@@H]2C(=O)O)C1` (stereo partly specified) [Argatroban], for which the HSV-1 infection was 99.1% (inactive).
